Screening results from PubChem.
Pf growth 48h: inhibits P. falciparum growth in the first generation, 48 h; P. falciparum luciferase growth in erythrocytes, 48 h; Potency, µM (series often up to 28.7 µM), for the others: at the highest dose activity change, negative = inhibition, hits mostly inhibitors; 5.9% of 310,000 active; AID 504832
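Luminescence readout; reporter = integrated firefly luciferase in P. falciparum. RBC culture at 2% hematocrit, 0.1% parasitemia final, 37 C/5% CO2; decreased signal taken as growth inhibition.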
AmpC inh no detg: AmpC beta-lactamase inhibition without detergent; 0.52% of 330,000 active; Potency, µM (series often up to 57.1 µM), without a hit: at the top dose activity change, negative = inhibition, most hits filed as inhibitors; P00811; AID 485341; AmpC nitrocefin hydrolysis, absorbance 480 nm, 0.0001% Triton;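 note: plate controls were no compound for no effect and no enzyme for full effect; nearly all actives have a fitted effect of over 20% in size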
Target sequence (P00811 whole entry, looked up): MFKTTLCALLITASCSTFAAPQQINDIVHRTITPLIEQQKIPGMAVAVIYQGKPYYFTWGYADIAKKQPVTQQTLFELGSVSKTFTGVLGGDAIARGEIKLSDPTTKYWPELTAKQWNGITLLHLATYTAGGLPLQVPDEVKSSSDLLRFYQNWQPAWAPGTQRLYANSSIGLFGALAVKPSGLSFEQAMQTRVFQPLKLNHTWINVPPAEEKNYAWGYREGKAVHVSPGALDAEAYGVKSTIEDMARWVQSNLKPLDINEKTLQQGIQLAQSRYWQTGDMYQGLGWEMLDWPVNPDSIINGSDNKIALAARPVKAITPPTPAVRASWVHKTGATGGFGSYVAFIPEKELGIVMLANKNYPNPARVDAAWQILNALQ
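AmpC (5.3 nM in the dispensed reagent) in 20 mM phosphate pH 7.0 with 0.01% (detergent screen) or 0.0001% Triton X-100 was preincubated with compounds for 15 min at room temperature. Nitrocefin was then added from an 800 uM solution, and hydrolysis was followed at 480 nm.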
HCV inhibitor: HCV inhibition. Potency, µM (highest dose often 41.8 µM), for the others: at the highest dose activity change, negative = inhibition, actives largely listed as inhibitors. 3.4% of 340,000 active. Huh7.5.1 HCVcc-Cre infection, luciferase reporter, 44 h
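After 44 h co-culture of compound, cells and HCVcc-Cre (~0.5 moi), substrate is added for 15 min at room temperature and luciferase measured over 15 sec. Cells were seeded at 1,000/well and pre-cultured 4 h.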
AmpC detergent: inhibitors of E. coli AmpC beta-lactamase with detergent | AmpC hydrolysis of nitrocefin, absorbance 480 nm, 0.01% Triton | Potency, µM (doses to about 114 µM), without a hit: at the top dose activity change, negative = inhibition, usual class: inhibitors | 0.041% of 370,000 active | AID 485294;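 note: 0% = no-compound wells and -100% = no-enzyme wells; nearly all actives have a fitted effect of over 25% in size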
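20 mM phosphate pH 7.0 + 0.01% (detergent screen) or 0.0001% Triton X-100; 5.3 nM AmpC reagent; cpd preinc 15 min RT; nitrocefin (800 uM stock) to start; A480 q20 s × 4 min; Activity was normalised to no-enzyme and no-compound control wells.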
Pf growth 96h: P. falciparum growth inhibition at 96 hours; P. falciparum luciferase reporter growth, 96 h; Potency, µM (doses to about 28.7 µM), inactives show top-dose activity change, negative = inhibition, usual class: inhibitors; 6.9% of 320,000 active; AID 504834
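Readout is luminescence from an integrated firefly luciferase in P. falciparum. Red cells, 2% hematocrit and 0.05% parasitemia final, were cultured with compound through two parasite generations (96 hours) at 37 C, 5% CO2.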
AMA1-RON2 inh: inhibitors of Plasmodium falciparum AMA1-RON2 interaction; AlphaScreen AMA1-biotinylated RON2 peptide binding; Potency, µM (series often up to 58.2 µM), without a hit: top-dose activity change, negative = inhibition, usual class: inhibitors; 0.2% of 360,000 active; AID 720542;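 note: 0% = vehicle wells and -100% = peptide control; nearly all actives have a fitted effect of over 45% in size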
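AMA1 (3D7) with his tag at 25 nM final met compounds first, then biotinylated RON2 peptide at 25 nM; detection used donor plus acceptor beads, 10 µg/mL apiece, read by AlphaScreen after 30 min at room temperature.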
Starred values were filed as active, the others as inactive; ? = inconclusive; . = no result shown; ! = a repeat was not active; [ ] = another dose, or the depositor's remark. Compounds with a hit are over-represented: about 11% of the library has one in this group of screens. Calls come from the whole dose curve; as a rule, active = well fitted curve in the direction sought with a large enough effect; inconclusive = small, poorly fitted or top-dose-only effect, or another doubt; inactive = no such curve, though single readings can be large; an effect the other way counts as inactive or inconclusive. Unless noted, % is set by controls: 0 for no effect and ±100 for the full control effect; potency is the fitted concentration of half-maximal effect.

SMILES	Pf growth 48h	AmpC inh no detg	HCV inhibitor	AmpC detergent	Pf growth 96h	AMA1-RON2 inh
S=c1nc2ccccc2c2nc(-c3ccccc3Br)[nH]n12	2.9µM*	-27%	4%	0%	2.3µM*	51%
CCOc1ccccc1-n1cc2c(c1-c1ccc(OC)cc1)c(=O)n(C)c(=O)n2C	.	.	.	23%	.	.
COc1cc(S(=O)(=O)N2CCC(O)(c3cccc(C(F)(F)F)c3)CC2)ccc1-n1cnnn1	10µM*	-7%	1.6µM*!	-1%	?	7%
CC1=NN(c2ccccc2)C(=O)C1(C)C	4%	1%	12%	1%	9.3µM*	5%
N/C(=N\c1nc2ccccc2o1)NC(=O)c1ccccc1	.	-21%	?	?	62%	102%
COc1ccc2sc(-c3ccc(N(C)C)cc3)c(C#CC(C)(C)O)c2c1	?	40%	3.2µM*	6%	?	13%
Cc1nc(N2CCN(c3ccccn3)CC2)c2c(C)c(C(=O)N3CCN(c4ccc(F)cc4)CC3)sc2n1	4.7µM*	86%	?	2%	1%	?
COC(=O)c1c(NC(=O)c2nc(SCc3ccccc3C)ncc2Cl)sc2c1CCCC2	.	.	.	19%	.	.
Cc1ccccc1N1CC(C(=O)Nc2ccncc2)CC1=O (stereo not drawn)	-12%	-14%	32%	?	13µM*	5%
CC(=O)c1cccc(NC(=O)c2cc3nc(-c4ccc(Br)cc4)cc(C(F)(F)F)n3n2)c1	.	.	.	5%	.	.
CCOC(=O)c1c(C)[nH]c(CCC(=O)NCc2ccc(CC)cc2)c1C	.	.	.	18%	.	.
Cc1nnc(SC(C)C(=O)N2CCc3ccccc32)s1 (stereo not drawn)	6%	-14%	18%	-11%	.	0%
Nc1nc(=S)c2[nH]cnc2[nH]1	8.3µM*	-13%	1.3µM*	-21%	?	88%
Cc1ccc(C)n1-c1nnc(N2CCC(C(=O)Nc3ccccc3Br)CC2)s1	.	.	.	18%	.	.
CC(C)C[C@H]1CNC(=S)N1CC1CCCN1C[C@H](Cc1ccccc1)N1C[C@H](Cc2ccc(O)cc2)N(CC2CCCCC2)C1=S (stereo partly drawn)	.	.	10µM*	.	.	17%
CC(=O)Nc1nc2ccccc2n1CCN(C)C	199%	-34%	18%	-14%	1%	6%
CN(CC(=O)Nc1ccc([N+](=O)[O-])cc1Br)Cc1c(F)cccc1Cl	?	-34%	14µM*	9%	-18%	-14%
CC(=O)Nc1ccc(CNc2ncnc3ccc(-c4c(C)noc4C)cc23)cc1	?	-32%	.	4%	?	.
Cc1ccsc1CN(C)CC(=O)Nc1cccc(S(=O)(=O)N(C)c2ccccc2)c1	?	53%	?	-13%	?	5%
CCCCn1cc(C(=O)c2cc(Br)ccc2O)cc(C#N)c1=O	1.7µM*	-7%	11µM*	-5%	2.1µM*	3%
COc1cc(C2Oc3nc(SC)nnc3-c3ccccc3N2C(C)=O)cc(Cl)c1OC (stereo not drawn)	.	.	.	16%	.	.
Cc1ccc(C)c(NC(=O)CNC(=O)N2CC(=O)Nc3ccccc32)c1	32%	2%	18%	-2%	40%	26%
CC(=O)c1cccc(CN2CCC(C(=O)Nc3cccc(-c4ccn[nH]4)c3)CC2)c1	?	14%	6.3µM*	?	31%	4%
O=C(CCCN1C(=O)C(c2ccccc2)Oc2cccnc21)NCc1ccccc1Cl (stereo not drawn)	-3%	-2%	?	1%	9%	9%
COc1cc2c3cc1Oc1cc(ccc1O)C[C@@H]1c4c(cc(OC)c(O)c4Oc4ccc(cc4)C[C@H]3N(C)CC2)CCN1C	2.1µM*	64%	7.9µM*!	-11%	1.7µM*	16%
SMILES	Pf growth 48h	AmpC inh no detg	HCV inhibitor	AmpC detergent	Pf growth 96h	AMA1-RON2 inh
CCc1ccc(-c2nn(CC(=O)NC3CCCC3)c3c2cnc2ccc(C)cc23)cc1	.	.	.	20%	.	.
COc1ccc(-c2cc(OC)c3c(C)oc(C)c3c(=O)c2)cc1OC	4.7µM*	144%	?	-3%	29%	-13%
O=C(c1cc(S(=O)(=O)N2CCCCC2)ccc1N1CCOCC1)N1CCN(Cc2ccccc2)CC1	?	225%	-25%	2%	-17%	21%
COc1ccc(OC)c(NC(=O)Cn2ccc3ccccc3c2=O)c1	.	.	.	3%	.	.
CCc1nc2ccc(C(=O)NCc3ccccc3C)cc2nc1CC	.	.	.	7%	.	.
COC(=O)CNC(c1ccccc1)c1cc(Br)ccc1N (stereo not drawn)	8%	-8%	14%	0%	24%	5%
Cc1ccc(CSC(Nc2ccc(F)cc2)=C(C#N)C#N)cc1	?	-43%	8.9µM*	1%	?	-7%
Cc1ccc(-c2nnc(SCC(=O)NC3CCCC3)nc2-c2ccc(C)cc2)cc1	.	.	.	4%	.	.
CCOC(=O)C1=C(C)Nc2[nH]c(=O)[nH]c(=O)c2C1c1cccs1 (stereo not drawn)	20%	-59%	7%[8.37 µM]	-17%	0%	-4%
COc1cc(NC(=O)COc2cccc(C)c2C)ccc1NC(=O)c1ccco1	-16%	-42%	?	-5%	?	7%
Cc1ccc(CCNC(=O)C2CCN(S(=O)(=O)N3CCCCC3)CC2)cc1	-5%	16%	-10%	2%	?	8%
C/C(=N/OCO/N=C(\C)c1ccccc1F)c1ccccc1F	-5%	-17%	-6%	-8%	1.7µM*	10%
CCCCOc1ccc(N2C(N)=NC(N)=NC23CCCCC3)cc1	10µM*	6%	8%	-15%	?	45%
Cc1cccc(N2C(=O)NC(=O)/C(=C\c3cc(C)n(-c4sc5c(c4C#N)CCCC5)c3C)C2=O)c1C	5%	32µM*	-3%	-7%	-24%	0%
CCOc1ccc2nc(N3C(=O)/C(=C/c4ccccc4)NC3=S)sc2c1	21%	-18%	?	-17%	4.7µM*	18%
ClCC1CO1 (stereo not drawn)	12%	.	.	.	3%	.
CCC(=O)NC(=S)Nc1ccc(N2CCN(C(=O)c3ccc(Cl)cc3)CC2)cc1	?	26%	?	1%	12µM*	?
CC1=Nc2cc(C(=O)NCc3ccccc3Cl)ccc2Sc2c(C)ccc(C)c21	.	.	.	12%	.	.
COc1ccccc1OCCOCCOc1c(C)cc(C)cc1Br	-5%	-9%	?	?	2.9µM*	43%
Cc1ccc(S(=O)(=O)/N=C2/C=C(Sc3ncn[nH]3)C(=O)c3ccccc32)cc1	1.5µM*	-35%	4µM*	-18%	16%	-2%
